Rows were chosen to be rich in hits. Some 32% of all compounds tested hit in one or more screens of this group.
CYP2C9 act: increases human cytochrome P450 2C9 activity | AID 1024 | hit rate 1.4% among 96,000 | recombinant CYP2C9, luciferin-H conversion, luminescence; active compounds read high; factor 1 = untreated enzyme, 0 = blocked | activation factor at 5 µM | P11712;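 active = activation factor of 2 or more for CYP2C9 at a 5 µM dose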;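 note: 0 = sulfaphenazole-blocked wells and 1 = vehicle-only wells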
PostGolgi yeast: growth inhibition of a yeast mutant, post-Golgi transport screen; post-Golgi transport phenotypic cell assay; inhibition, % at 10 µM; hit rate 0.9% among 98,000; AID 739;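 note: yeast cells grown in 1536-well plates; yeast grown about 18 h at 30C before absorbance read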
PostGolgi ctrl: yeast control strain growth, post-Golgi counter-screen; efflux-deficient yeast background strain, growth absorbance A615, 16 h; inhibition, % at 10 µM; hit rate 5% among 98,000; AID 738
CYP2C19 act: activators of human cytochrome P450 2C19; P33261; recombinant CYP2C19, luciferin-H EGE luminescence; active compounds read high; 0 = fully inhibited enzyme, 1 = untreated enzyme; activation factor at 5 µM; 96,000 tested, under 10 active;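 active = activation factor of at least 2 at 5 µM in the primary screen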;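 note: 0 = wells with 2.5 mM tranylcypromine and 1 = vehicle-only wells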
Target sequence (P33261 whole entry, looked up): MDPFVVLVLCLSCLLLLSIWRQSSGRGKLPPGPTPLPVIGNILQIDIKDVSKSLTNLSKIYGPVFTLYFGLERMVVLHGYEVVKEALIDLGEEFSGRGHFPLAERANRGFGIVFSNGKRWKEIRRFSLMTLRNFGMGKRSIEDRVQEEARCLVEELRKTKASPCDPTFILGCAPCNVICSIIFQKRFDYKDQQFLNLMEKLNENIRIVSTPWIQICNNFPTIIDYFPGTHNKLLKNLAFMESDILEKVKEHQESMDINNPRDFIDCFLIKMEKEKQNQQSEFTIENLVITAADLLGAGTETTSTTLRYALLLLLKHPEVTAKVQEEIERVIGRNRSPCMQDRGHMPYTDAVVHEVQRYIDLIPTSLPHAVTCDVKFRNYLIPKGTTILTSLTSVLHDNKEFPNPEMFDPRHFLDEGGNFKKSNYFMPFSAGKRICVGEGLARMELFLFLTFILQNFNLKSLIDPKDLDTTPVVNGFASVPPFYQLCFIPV
CYP2C9 inhib: inhibitors of human CYP2C9 | P11712 | CYP2C9 Supersomes, luciferin-H conversion, luminescence | inhibition, % at 5 µM | hit rate 20% among 96,000;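 active = blocking of liver enzyme CYP2C9 beyond about 50% at 5 µM, limit read from the data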
CYP2C19 inhib: inhibitors of human CYP2C19; CYP2C19 Supersomes, luciferin-H EGE luminescence, 30 min; inhibition, % at 5 µM; P33261; hit rate 21% among 96,000;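 active = CYP2C19 inhibition above a set limit at 5 µM in the primary screen, cut at about 50% in these data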;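 note: plate controls were negative control wells for no effect and 2.5 mM tranylcypromine positive control for full effect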
Numbers without * were called inactive; / = no result given. Cut-off read from the data, not from the text of the source, unless noted: active = inhibition above about 30%; inactive = the rest.

SMILES	CYP2C9 act	PostGolgi yeast	PostGolgi ctrl	CYP2C19 act	CYP2C9 inhib	CYP2C19 inhib
O=C1NN(c2ccc(Cl)c(Cl)c2)C(=O)/C1=C/c1cccc(OC(=O)c2cccs2)c1	0.5	-24.5	8.4	0.9	47.9	6.0
Cc1ccc(-c2nnc(SCC(=O)Nc3ccc4c(c3)oc3ccccc34)n2C)c(Cl)c1	0.4	0.6	4.4	0.8	59.0*	23.7
c1ccc2sc(-c3ccc4c(c3)OCO4)nc2c1	1	0.2	3.2	0.9	2.3	8.7
COC(=O)c1cccc2c1-c1ccccc1/C2=N/O	0.2	-8.7	47.4*	0.4	84.5*	58.8*
COc1ccc(N(CC(=O)NCc2ccco2)S(C)(=O)=O)cc1	0.8	-2.0	7.1	0.5	18.8	46.3
CCOC(=O)c1cc2c(c(CSc3nc4ccccc4c(=O)n3Cc3ccco3)c1)OCOC2	0.3	3.5	9.4	0.9	66.9*	6.2
COc1ccc(S(=O)(=O)N(C)CC(=O)Nc2cccc(C(C)=O)c2)cc1	0.6	-2.4	0.5	0.1	38.3	88.4*
O=C(NCCOc1cccc(Oc2ccccc2)c1)c1cc(-n2cnnc2)ccc1Cl	0.4	-0.5	11.8	0.3	55.5*	69.0*
CCN(CC(=O)NCc1ccc(F)cc1)CC(O)COCc1cccc(OC)c1 (centres undefined)	0.3	3.4	-2.1	0.3	66.8*	66.7*
CCOC(=O)c1ccc(S(=O)(=O)Nc2ccccc2-c2nnn(CC)n2)cc1	0	-10.4	21.0	0	95.9*	99.3*
CC(C)C1Oc2ccccc2N(CC(=O)NCCCN2C(C)CCCC2C)C1=O (centres undefined)	1	3.3	-3.1	1	-2.4	-2.8
COc1ccccc1/C=C/C(=O)c1c2c(c(C)[nH]c1=O)CCCC2	2.3*	2.4	7.0	0.8	-127.7	22.7
N#Cc1c(N)nc(SCc2ccccn2)c(C#N)c1-c1cccs1	1	10.2	54.1*	1.1	1.2	-14.8
CCc1ccc2c(COC(=O)c3n[nH]c4ccccc34)cc(=O)oc2c1	0.2	-4.0	37.3*	0.4	80.6*	57.9*
COc1ccc(/C(C)=N\n2cnnc2)cc1	1.2	-2.0	-0.1	1.1	-22.0	-8.1
O=C(NCc1cccs1)c1noc2c1CCCCC2	0.8	11.3	6.2	0.9	19.5	5.1
COCC(=O)/C=C1\Sc2ccccc2N1C	1.1	-0.9	36.1*	0.9	-7.1	6.9
O=C1CCC([N+](=O)[O-])C(c2cccc(Cl)c2Cl)N1 (centres undefined)	0.9	-6.2	11.8	1.1	10.9	-10.9
Cc1cc(C)cc(-n2c(C)cc(C(=O)CSc3nnnn3C)c2C)c1	0.4	2.7	12.3	0.4	64.3*	61.3*
CC(=O)N1CCN(C(=O)CNc2cc(C(F)(F)F)ccc2OCC(F)(F)F)CC1	1	14.9	3.5	1	2.6	-2.0
CCOC(=O)N1CCC(n2c(SCC(=O)NCc3ccco3)nc3ccsc3c2=O)CC1	0.4	3.4	9.5	0.8	62.9*	22.3
O=S(=O)(NCCCN1CCN(c2ccccc2F)CC1)c1cccc2cccnc12	2.3*	2.5	-3.6	0.4	-134.6	55.3*
COc1ccc(CCNC(=O)C2(C)CCC(=O)N2Cc2ccc3c(c2)OCO3)cc1OC (centres undefined)	1	9.5	4.4	0.5	-1.2	53.7*
CCn1cc(Br)c(C(=O)N(C)Cc2ccccc2)n1	1.4	-1.4	-0.4	0.1	-39.6	92.0*
C(=C\c1ccccc1)/CSc1nnc(-c2cccnc2)o1	0.8	-9.0	32.7*	0.4	15.6	55.4*
SMILES	CYP2C9 act	PostGolgi yeast	PostGolgi ctrl	CYP2C19 act	CYP2C9 inhib	CYP2C19 inhib
Cc1cccc(NC(=O)C2CCCN(S(=O)(=O)c3c(C)nn(C)c3C)C2)n1 (centres undefined)	0.8	-6.9	8.2	1.1	16.8	-11.1
O=C(NCCN1CCN(c2ccccc2)CC1)c1cccn2c(=O)c3cc(Cl)ccc3nc12	0.4	7.3	67.7*	0.6	64.3*	38.6
CC1(C)CC(C#N)(N2CCOCC2)CCO1 (centres undefined)	1.1	10.8	-12.1	0.9	-12.2	9.6
CC(C)CC(=O)Nc1cc(NC(=O)CC(C)C)cc(C(=O)NC(C)(C)C)c1	0.8	-11.5	-2.7	0.8	22.0	19.9
CCOC(=O)N1CCN(C(=O)CN(c2cccc(C(F)(F)F)c2)S(C)(=O)=O)CC1	0.9	4.9	7.4	0.7	7.4	29.6
Cc1cc2c(=O)n(Cc3ccco3)c(SCC(=O)c3ccc(Cl)s3)nc2s1	0.2	1.7	24.5	0.4	76.0*	57.1*
Cc1cc(S(=O)(=O)N(Cc2ccc(C(C)C)cc2)CC2CCCO2)ccc1-n1cnnn1 (centres undefined)	0.5	-6.3	12.7	0.6	52.6*	43.5
Cc1cc(C(=O)CSc2nc(N)cc(N)n2)c(C)n1CCc1ccc(F)cc1	0.5	-2.2	1.6	0.2	53.3*	75.9*
Clc1ccc(Cc2nc(-c3cccnc3)no2)cc1	0.6	-9.8	-8.5	0.5	40.3	54.2*
N#Cc1c(NC(=O)c2cc(-n3cnnc3)ccc2Cl)sc2c1CCCC2	0.8	6.1	6.7	0.8	18.5	15.5
CCCCn1nc2cc(C(=O)NCc3ccccc3OC)ccc2c1OCC	0.4	20.2	12.1	0.5	56.0*	46.9
Cc1nn(-c2ccccc2)c(OC(=O)c2cccs2)c1S(=O)(=O)c1ccc([N+](=O)[O-])cc1	0	-2.2	-4.5	0.5	99.4*	47.1
COc1ccc(C(=O)c2nc3c(n2O)CCCCC3)cc1	0.9	-3.0	-1.5	1.1	14.3	-14.2
Cc1ccc(-c2ccnc(=S)[nH]2)cc1	0.8	-5.2	25.4	1.1	15.7	-5.7
CCN(Cc1cc2cc(OC)ccc2[nH]c1=O)C(=O)c1ccncc1	0.3	-4.1	0.0	0.3	68.5*	73.6*
CCSc1ccccc1C(=O)N1CCCC1	0.8	1.3	-4.5	0.9	17.8	14.5
COc1ccc(CCCc2nnc(SCC(=O)Nc3nccs3)n2C)cc1C	1.3	-9.2	45.0*	0.4	-31.2	59.1*
O=C(Nc1ccccc1Cc1ccccc1)C1CC(=O)N(c2ccc3c(c2)OCCO3)C1 (centres undefined)	0.2	-12.5	-1.2	0.4	76.1*	63.5*
CCOc1ccc(/C=N/NC(=O)Cc2csc(Nc3cccc(C(F)(F)F)c3)n2)cc1	0.8	-4.8	29.5	0.9	22.6	8.4
Cc1c(S(=O)(=O)N2CCc3ccccc3C2)c(=O)n(C)c(=O)n1C	1	0.0	12.3	0.9	-4.6	12.5
O=C(COC(=O)c1cncc(Br)c1)NCc1ccco1	1.1	-9.3	1.8	1	-13.8	-4.1
CCOc1ccc(CCNC(=O)COC(=O)c2cccnc2OCC)cc1OCC	0.1	-1.8	0.2	0.2	86.7*	77.0*

Screening results as filed in PubChem BioAssay.
